# Only some compounds are listed: those with a hit (about 1.8% of all), similar ones and a draw of the others.
# HDAC3 inh – inhibitors of human histone deacetylase 3 | hit rate 0.15% among 320,000 | O15379 | inhibition, % at 8.3 µM | AID 2718 | recombinant HDAC3, fluorogenic peptide/trypsin coupled, fluorescence; in the data active = inhibition above about 26%, passing the limit was not always enough
# GRK2 inh – blocks RNA aptamer binding to human GRK2; inhibition of aptamer binding, % at 10 µM; bead flow cytometry, FAM-aptamer displacement from GRK2; AID 488847; P25098; hit rate 0.59% among 330,000;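 active = inhibition of aptamer binding above 40%, roughly 3 SD of noise, on plates passing a quality check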;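 also: median bead fluorescence of bound FAM aptamer so fluorescent compounds give negative values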
# VLA-4 inh – inhibition in a human VLA-4 binding assay. hit rate 0.2% among 330,000. VLA-4 expressing cells, ligand binding flow cytometry. inhibition, % (about 7 µM as worked out from the volumes in the protocol)
# PKD1 inh – inhibitors of human PKD1 kinase; Q15139; PKD1 kinase fluorescence polarization assay; inhibition, % (test concentration not listed); hit rate 0.056% among 200,000; AID 797
# LANA-H2A inh – blocks KSHV LANA binding to histone H2A/H2B; cell-free LANA-H2A/H2B peptide, fluorescence polarization; inhibition, % (concentration not given with the values); hit rate 0.6% among 320,000; AID 2629; in the data active = inhibition mostly above about 10%, no sharp cut-off; inactive = mostly below about 6.7%
# Target sequence (Q9QR71 whole entry, looked up): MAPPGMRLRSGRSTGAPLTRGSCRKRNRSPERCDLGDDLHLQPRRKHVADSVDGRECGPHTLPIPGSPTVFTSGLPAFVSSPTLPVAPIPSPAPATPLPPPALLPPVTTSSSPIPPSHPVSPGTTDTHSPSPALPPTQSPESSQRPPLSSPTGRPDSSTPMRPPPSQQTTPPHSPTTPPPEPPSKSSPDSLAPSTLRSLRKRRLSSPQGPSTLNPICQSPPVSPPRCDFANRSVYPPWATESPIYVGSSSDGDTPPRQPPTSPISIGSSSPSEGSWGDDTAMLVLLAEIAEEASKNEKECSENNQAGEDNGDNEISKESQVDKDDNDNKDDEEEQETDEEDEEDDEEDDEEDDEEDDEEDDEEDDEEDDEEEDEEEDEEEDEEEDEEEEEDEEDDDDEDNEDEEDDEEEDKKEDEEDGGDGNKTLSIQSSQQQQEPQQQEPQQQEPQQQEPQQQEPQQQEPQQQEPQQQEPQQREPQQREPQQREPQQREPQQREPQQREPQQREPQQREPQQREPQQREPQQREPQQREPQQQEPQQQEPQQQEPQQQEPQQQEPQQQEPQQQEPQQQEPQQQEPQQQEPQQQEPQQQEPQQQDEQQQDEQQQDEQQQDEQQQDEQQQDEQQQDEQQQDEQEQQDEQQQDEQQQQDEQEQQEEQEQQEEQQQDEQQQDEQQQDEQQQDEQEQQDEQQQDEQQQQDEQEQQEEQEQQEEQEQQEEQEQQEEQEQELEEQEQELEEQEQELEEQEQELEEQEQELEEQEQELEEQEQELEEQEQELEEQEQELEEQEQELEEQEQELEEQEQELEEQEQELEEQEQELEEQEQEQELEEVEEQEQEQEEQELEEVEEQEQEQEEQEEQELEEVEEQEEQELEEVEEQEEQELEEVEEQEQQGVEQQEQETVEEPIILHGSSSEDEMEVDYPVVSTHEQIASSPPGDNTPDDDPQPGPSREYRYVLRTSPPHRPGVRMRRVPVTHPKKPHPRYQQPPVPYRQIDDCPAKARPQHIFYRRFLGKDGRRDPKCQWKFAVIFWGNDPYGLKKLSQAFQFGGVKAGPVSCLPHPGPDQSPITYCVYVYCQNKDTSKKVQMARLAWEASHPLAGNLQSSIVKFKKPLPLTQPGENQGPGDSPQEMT
# DSG3 Ab inh – inhibitors of pemphigus antibody binding to human desmoglein-3. binding (percent of control), % at 10 µM. DSG3-coupled beads, scFv-anti-DSG3-GFP binding, flow cytometry; active compounds read low. P32926. hit rate 0.48% among 310,000. AID 588358;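 active = binding more than 3 SD below its plate's average and above zero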;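 also: hits lower antibody fragment binding to DSG3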
# GRK2 inh confirm – confirmation of human GRK2 inhibitors displacing RNA aptamer. bead-bound GRK2, FAM-aptamer displacement, flow cytometry. aptamer displacement, % at 10 µM. hit rate 4% among 2,000. shares compounds with GRK2 inh. AID 504451;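 active = aptamer displacement above 40%, near three times the noise of non-fluorescent compounds, on plates passing quality checks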;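 also: negative values mostly reflect intrinsic compound fluorescence rather than true enhancement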
# Aptamer quench 1 – counter-screen for GRK2 aptamer inhibitors: fluorescent aptamer quenchers | shares compounds with GRK2 inh | 110 tested, under 10 active | AID 504521 | fluorescence change (kMESF span), kMESF (no concentration beside the values) | Fluorescent RNA aptamer beads, quenching, flow cytometry; active compounds read high;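 active = compounds whose bead fluorescence drops by more than 37 kMESF across the dose range, marking them as dye quenchers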
# Aptamer quench SP – quenches fluorescent RNA aptamer, GRK2 hit artifact; shares compounds with GRK2 inh; Carboxyfluorescein RNA aptamer on beads, flow cytometry quenching; active compounds read low; fluorescence response (% of DMSO), % at 10 µM; 2,000 tested, under 10 active; AID 504580;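 active = compounds that quench the bead-bound fluorescent RNA probe, cutting fluorescence to under half of the solvent control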;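 also: counterscreen run without GRK2 so only probe quenching by compound is measured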
# GRK2 confirm 2 – human GRK2 inhibition confirmation, cherry pick 2. inhibition of aptamer binding, % at 10 µM. AID 504782. 360 tested, under 10 active. shares compounds with GRK2 inh. bead-bound GRK2, FAM-aptamer displacement, flow cytometry;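 active = inhibition of aptamer binding above 40%, about triple the noise seen with nonglowing compounds, on plates passing quality control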;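 also: negative values mostly come from compounds that fluoresce themselves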
# FAM quench SP – aptamer fluorescence quenching in GRK2 counter-screen; shares compounds with GRK2 inh; carboxyfluorescein RNA aptamer beads, flow cytometry quenching; active compounds read low; fluorescence response vs DMSO, % at 10 µM; 360 tested, under 10 active;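 active = response vs DMSO under 50%, meaning signal dropped by over half, treated as fluorescence quencher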;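 also: labelled aptamer on streptavidin beads without GRK2 as a quench counter-screen; 100% = bead fluorescence of DMSO wells and lower means quenching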
# An asterisk follows results filed as active; i = inactive; · = no result shown. Rule as the data show it, unless noted: active = inhibition above about 50%; inactive = the rest.
SMILES,HDAC3 inh,GRK2 inh,VLA-4 inh,PKD1 inh,LANA-H2A inh,DSG3 Ab inh,GRK2 inh confirm,Aptamer quench SP,others
O=C(CCC(=O)N(CC(=O)NC1CCCCC1)Cc1cccs1)Nc1ccccn1,-5,2,2,-3,0,99,·,·,
COc1ccc(CN2CCN(C(C)C)C(CCO)C2)cc1Cn1cncn1 (stereo unspecified),2,46*,-121,-1,1,101,-3,98,
NS(=O)(=O)c1ccc(NS(=O)(=O)c2ccc(NC(=O)c3ccc(-c4ccccc4)cc3)cc2)cc1,-2,41*,22,-6,-7,85,-4,108,
Cc1nc(C(=O)N2CCc3c([nH]c4ccccc34)C2c2ccccn2)cs1 (stereo unspecified),6,3,3,-4,0,103,·,·,
CCOC(=O)c1c(NC(=O)CSc2nc3ccccc3c(=O)n2-c2ccc(F)cc2)sc(C(C)=O)c1C,3,73*,-2,-8,-4,92,-3,103,
O=C(c1ccc2oc(CCc3ccccc3)nc2c1)N1CCC(O)CC1,-2,4,11,·,1,101,·,·,
CCc1nc(NC(=O)NS(=O)(=O)c2ccccc2C(=O)OC)nc(OC)n1,-12,0,-3,4,-4,110,·,·,
COC(=O)c1cncn1Cc1ccccc1,·,·,·,·,·,116,·,·,
CCCc1cc(=O)[nH]c(SCC)n1,4,1,1,-12,11,91,·,·,
CCc1nnc(NS(=O)(=O)c2ccc(NC(=O)COc3ccc4ccccc4c3)cc2)s1,3,51*,12,-7,-3,99,3,98,
CCNc1nc(NCC)n2c(SCC(=O)Nc3ccccc3)nnc2n1,-9,0,0,-3,1,·,·,·,GRK2 confirm 2=2;FAM quench SP=106
O=C(N/N=C/c1ccc(Br)s1)c1ccc([N+](=O)[O-])cc1,0,78*,0,-1,-2,113,-26,99,
COc1ccc(NS(=O)(=O)c2cc(C(=O)N(C)CCc3ccccn3)ccc2Cl)cc1,·,·,·,·,·,110,·,·,
COc1ccc(S(=O)(=O)N2CCC(C(N)=O)(N3CCCCC3)CC2)cc1,2,0,0,-8,-4,110,·,·,
CCCNC(=O)C(Cc1cccc(C#N)c1)NC(=O)c1ccc(C#N)cc1 (stereo unspecified),0,82*,4,·,1,97,1,96,
Cc1c(NC(=O)c2ccc(Cl)c(S(=O)(=O)N3CCCCC3)c2)c(=O)n(-c2ccccc2)n1C,0,14,-16,·,-2,116,·,·,
COc1cccc2c1C(=O)c1c(O)c3c(c(O)c1C2=O)C[C@](O)(C(C)=O)C[C@H]3O[C@@H]1C[C@@H](N)[C@@H](O)[C@@H](C)O1,10,7,i,·,11,114,·,·,
Nc1nc(N(Cc2ccccc2)Cc2ccccc2)nc(C(F)(F)F)n1,14,43*,38,·,3,95,·,·,GRK2 confirm 2=-6;FAM quench SP=100
CC(C)=CC(=O)Nc1ccc(S(=O)(=O)Nc2ccccn2)cc1,5,0,5,-2,-3,98,·,·,
C/C(=N\OC(=O)c1ccc(F)cc1)c1sc(-c2ccccc2)nc1C,16,5,11,-11,-3,·,·,·,
COc1ccccc1C(=O)NCCC(=O)N(Cc1ccco1)Cc1cccs1,8,0,4,·,5,100,·,·,
O=C(NCCCN1CCN(c2cccc(Cl)c2)CC1)C1(S(=O)(=O)c2ccc(Cl)cc2)CC1,5,28,4,-3,4,100,-19,88,
CCc1ccccc1NS(=O)(=O)c1ccc2[nH]cc(C(=O)NCC3CCCO3)c(=O)c2c1 (stereo unspecified),-2,0,6,-11,-2,80,·,·,
CC(=O)Nc1ccc(S(=O)(=O)NC(C)C(=O)OCC(=O)Nc2ccc(F)cc2Cl)cc1 (stereo unspecified),·,·,·,·,·,98,·,·,
Cc1ccc(CS(=O)(=O)c2cn(CC(=O)Nc3ccon3)c3ccccc23)cc1,5,0,20,·,-8,95,·,·,
SMILES,HDAC3 inh,GRK2 inh,VLA-4 inh,PKD1 inh,LANA-H2A inh,DSG3 Ab inh,GRK2 inh confirm,Aptamer quench SP,others
CCC1CCCCN1C(=O)CCNC(=O)Cn1cnc2ccccc2c1=O (stereo unspecified),0,0,10,·,-2,·,·,·,
Nc1c(C(=O)O)sc2nc3c(cc12)CCCC3,-1,4,-18,·,-1,104,·,·,
CCOC(=O)c1[nH]c2ccc(C)cc2c1NC(=O)CN1CCCCC1,-2,0,1,-4,-3,119,·,·,
CC(c1nc2ccccc2c(=O)[nH]1)N1CCN(C)CC1 (stereo unspecified),-1,0,-1,-1,-1,98,·,·,GRK2 confirm 2=3;FAM quench SP=104
Cc1ccc(C(=O)OCc2c(C)noc2C)cc1NC(=O)c1ccco1,2,1,-7,-7,-6,105,-2,96,
COc1ccc(Cl)cc1NC(=O)Cn1c(=O)oc2ccccc21,-5,1,0,·,-3,108,·,·,
C=C(C)CCOC(=O)C(CC(=O)O)NCc1ccco1 (stereo unspecified),-3,43*,6,·,4,97,9,149,
COc1ccccc1Nc1nnc(SCC(=O)N2CCCC2=O)s1,1,1,-9,-15,-1,112,·,·,
CN(CCOc1ccccc1)C(=O)CCc1nc2sc3c(c2c(=O)[nH]1)CCCC3,2,0,0,·,-4,111,0,97,
O=C(NC(=S)NCc1cccnc1)c1ccccc1,0,100*,-5,1,1,101,·,·,GRK2 confirm 2=-35;FAM quench SP=101
C/C(=N/NS(=O)(=O)c1ccc(Cl)cc1)c1cccc(NC(=O)c2ccncc2)c1,2,0,-13,·,-9,109,·,·,
CN(C)c1ccc(CNC(=O)CCS(=O)(=O)c2ccc3c(c2)n(C)c(=O)c(=O)n3C)cc1,1,60*,9,·,1,109,19,98,GRK2 confirm 2=32;FAM quench SP=101
O=C(CCCN1C(=O)/C(=C\c2ccco2)SC1=S)Nc1ccc(O)cc1C(=O)O,-4,45*,2,·,0,124,-18,93,
NC(=O)C1CCN(CC(=O)N2c3ccccc3CCc3ccccc32)CC1,1,32,12,-9,1,·,-1,98,
